The values that follow come from PubChem BioAssay (EPA / NIEHS).

Molecules are shown by their SMILES. Active and inactive are the calls of the source. How the source made its calls: active means hit-call score of the fitted dose curve at least 0.9, where 1 is the maximum; inactive means score below 0.9.

The nature of this experiment: CCTE_Mundy_HCI_Cortical_Synap_Neur_Matur_SynapseCount: CCTE's Synaptogenesis and Neurite Maturation Assay in rat cortical cells for Synapse Count, Mundy Lab (AID 2284218). How it is done: CCTE_Mundy_HCI_Cortical_Synap&Neurite_Matur is a multiplexed, cell-based-readout assay that uses rat primary cortical cells with measurements taken at 288.33 hours after chemical dosing in a microplate: 96-well plate.CCTE_Mundy_HCI_Cortical_Synap_Neur_Matur_SynapseCount is one of eight components of the CCTE_Mundy_HCI_Cortical_Synap&Neurite_Matur assay. It measures synaptogenesis and neurite maturation related to number of synapses per neuron using High Content Imaging of fluorescently labelled markers.[…] Using a type of morphology reporter, loss -of-signal activity can be used to understand developmental effects.
Cells are plated onto 96 well plates and allowed 2 hr for attachment to the substrate. At days in vitro (DIV) 5, Cytosine Arabinoside (AraC) is added to arrest glial cell growth. Chemicals are dosed and a media change is performed at DIV 7 of differentiation and is continued through DIV 12 when the experiment is terminated. Cells are fixed with […] and Hoechst Dye. Cells are stained using Millipore Mouse anti-MAP2MAB3418 (1:800) and Millipore Rabbit anti-Synaptophysinsc-1750 (1:250) primary antibodies and Alexa Fluor-488 goat anti-mouse and AlexaFluor-546 goat anti-rabbit secondary antibodies to label neuronal cell nuclei, synapses and neurites. A Cellomics ArrayScan VTi HCS Reader is used for automated image acquisition and analysis of neurite outgrowth.
As to `C[C@@H]1CCO[C@H]2Cn3cc(C(=O)NCc4ccc(F)cc4F)c(=O)c(O)c3C(=O)N12`, the AC50 (in general, the concentration at which the activity in the assay is half-maximal) is 3.05 µM (active). For the compound `CCCCCC(C)(CC)C(=O)NC` (stereo not given), the outcome was inactive.

For the compound `CCCCCC=C(C)C(CC)CCO` (stereo not given), the outcome was inactive.

Regarding `CN(C)CCCn1cc(C2=C(c3c[nH]c4ccccc34)C(=O)NC2=O)c2ccccc21`, the outcome was inactive.

Consider `C[C@@H]1CC[C@@H](C(C)(C)O)[C@H](O)C1`, for which the call was inactive. For the compound `BrC1CC(Br)CC(Br)CC(Br)CC(Br)CC(Br)C1` (stereo not given), the AC50 is 3.61 µM (active). On to `Cc1[nH]n(C)c(=O)c1C(=O)c1ccc(C(F)(F)F)cc1S(C)(=O)=O`, for which the call was inactive. Same read-out and setting: under `CC(C)O` stands “inactive”. Still for that read-out and setting: the entry for `CC(=O)N[C@@H](CC(=O)O)C(=O)O` is “inactive”; for `O=C1CC2(CCCC2)CC(=O)N1CCCCN1CCN(c2ncccn2)CC1` it is “inactive”.

Take `CC(CNC(=S)[S-])NC(=S)[S-].[Zn+2]` (stereo not given): the AC50 is 50 µM (active). As to `CC(C)c1nn(C(=O)NC(C)(C)C)c(=O)n1N`, the result was inactive. The same measure, in the same setting: under `F` stands “inactive”; under `CCc1ccccc1`, “inactive”. Turning to `[O]=[V]([OH])([OH])[OH]`, the AC50 is 15.4 µM (active).
